The source made the active and inactive calls. Calls come from the whole dose curve; as a rule, active = well fitted curve in the direction sought with a large enough effect; inconclusive = small, poorly fitted or top-dose-only effect, or effect the other way, or another doubt; inactive = no such curve, though single readings can be large or run the other way.
The compounds below were run against Pyruvate kinase PKLR (Homo sapiens) (UniProt P30613) (assay: Secondary Concentration-Response Assay for Activators of Human Liver Pyruvate Kinase: for Probe SAR). Details: purified hPK-L, ATP production, Kinase-Glo luminescence; series mostly up to 58.3 µM; activity change, positive = activation: at the top concentration.
Text: NIH Chemical Genomics Center [NCGC]
Matthew G. Vander Heiden, M.D., Ph.D. [Harvard Medical School, 77 Avenue Louis Pasteur, Boston, MA 02115]
Human pyruvate kinase liver (hPK-L) enzyme was supplied as a highly purified (>95% pure) preparation from Harvard Medical School and assayed for its ability to generate ATP from ADP using phosphoenolpyruvate (PEP) as a substrate. ATP generation was detected in a coupled reaction by luciferase-mediated luminescence, an ATP-dependent process. Pyruvate kinase substrates, PEP and ADP, were present in the assay at Km and approximately 10-fold below Km respectively. The enzyme was assayed at an intermediate level of activity to screen for both inhibitors and activators.
NCGC Assay Protocol Summary for L-isoform:
Three uL of substrate mix (at r.t.) in assay buffer (50 mM Imidazole pH7.2, 50 mM KCl, 7 mM MgCl2, 0.01% Tween 20, 0.05% BSA) was dispensed into white solid bottom 1,536 well microtiter plates so that the final concentrations of substrates in the assay were 0.1 mM ADP and 0.5 mM PEP. 23 nL of compound were delivered by a pin tool and 1 uL of enzyme mix (final concentration of 0.1 nM) in assay buffer (4 degree Celsius) was added. Plates were incubated at room temperature for 1 hour. Two uL of detection mix (Kinase-Glo, Promega; at 4 degree Celsius protected from light) was added and luminescence read by a ViewLux (Perkin Elmer) at 1 second exposure/plate. Data were normalized to the uninhibited (row 31). Additionally, a no enzyme and 5-fold enzyme control was dispensed in row 32, split equally between the two conditions.
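Note: 0% = uninhibited enzyme wells on each plate.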

Sequence of Pyruvate kinase PKLR (Homo sapiens) (P30613 whole entry, looked up): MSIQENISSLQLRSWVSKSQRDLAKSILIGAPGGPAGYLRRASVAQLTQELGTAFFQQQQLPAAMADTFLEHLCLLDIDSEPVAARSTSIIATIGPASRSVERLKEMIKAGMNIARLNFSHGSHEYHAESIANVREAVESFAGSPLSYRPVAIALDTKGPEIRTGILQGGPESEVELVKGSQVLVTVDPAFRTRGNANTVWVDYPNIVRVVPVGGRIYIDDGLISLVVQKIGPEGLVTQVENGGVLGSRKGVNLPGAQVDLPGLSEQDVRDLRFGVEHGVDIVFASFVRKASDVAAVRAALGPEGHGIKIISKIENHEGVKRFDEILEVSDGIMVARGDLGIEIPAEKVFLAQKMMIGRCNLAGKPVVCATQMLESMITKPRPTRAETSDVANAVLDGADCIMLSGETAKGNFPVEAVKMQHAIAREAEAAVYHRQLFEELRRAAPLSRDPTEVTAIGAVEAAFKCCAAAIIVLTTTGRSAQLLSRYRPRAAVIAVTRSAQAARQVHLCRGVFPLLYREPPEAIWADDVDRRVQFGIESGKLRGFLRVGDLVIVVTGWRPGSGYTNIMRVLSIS

Activity change, positive = activation, inactive:
O=C1CCc2cc(S(=O)(=O)Nc3ccc4c(c3)OCCO4)ccc2N1 8.86%
Cc1ccc(NS(=O)(=O)c2cc3c(cc2N2CCC2)NC(=O)CC3)cc1C -7.16%
O=C1CCc2cc(S(=O)(=O)Nc3ccccc3-c3ccccc3)ccc2N1 2.85%
CC(=O)Nc1cccc(S(=O)(=O)Nc2ccc(C)c(C)c2)c1 6.7%
O=C1c2ccccc2C(=O)N1c1ccccn1 2.49%
O=C1CCc2cc(S(=O)(=O)Nc3cccc(C(F)(F)F)c3)ccc2N1 -3.5%
Cc1ccc(Nc2c(-c3ccc(C)o3)nc3cccc(C)n23)cc1 4.33%
O=C1CCc2cc(S(=O)(=O)Nc3ccc(F)c(Cl)c3)ccc2N1 4.41%
Cc1ccccc1OC1=NS(=O)(=O)c2ccccc21 0.916%
CN(C)c1cccc(S(=O)(=O)N2CCCN(S(=O)(=O)c3ccc4c(c3)OCCO4)CC2)c1 20%
COc1ccc(S(=O)(=O)Nc2ccc(C)c(C)c2)cc1 9.75%
O=C1CCc2cc(S(=O)(=O)Nc3cccnc3)ccc2N1 0.695%
Cc1ccc(NS(=O)(=O)c2cc3c(cc2F)NC(=O)CC3)cc1Cl 13.8%
O=C1CCc2cc(S(=O)(=O)Nc3cccc(Cl)c3)ccc2N1 3.94%
COc1cccc(N2C(=O)c3ccccc3C2=O)c1 -0.213%
Cc1ccc(NS(=O)(=O)c2ccc3c(c2)CCCC(=O)N3)cc1C 11.3%
COc1ccc(N2C(=O)c3ccccc3C2=O)cc1 -5.43%
Cc1ccc(NS(=O)(=O)c2cc3c(cc2Cl)CCC(=O)N3)cc1C 5.22%
Cc1ccc(NS(=O)(=O)c2ccc3c(c2)CCC(=O)N3)cc1 10.7%
Cc1cc(N2C(=O)c3ccccc3C2=O)n[nH]1 -12.2%
Cc1ccc2nc(-c3ccc(C)o3)c(Nc3ccccc3)n2c1 1.62%
O=C1CCc2cc(S(=O)(=O)Nc3ccccc3Cl)ccc2N1 -6.82%
Cc1ccc(NS(=O)(=O)c2cc3c(cc2C)OCC(=O)N3)cc1C 12%
O=C1CCc2cc(S(=O)(=O)Nc3ccncc3)ccc2N1 0.409%
Cc1ccc(NS(=O)(=O)c2cc3c(cc2Br)NC(=O)CO3)cc1C 14.1%
O=C1CCc2cc(S(=O)(=O)Nc3cc(F)cc(Cl)c3)c(F)cc2N1 9.75%
Cc1ccc(NS(=O)(=O)c2cccc(C(=O)O)c2)cc1C 3.56%
COc1ccc(NS(=O)(=O)c2ccc3c(c2)CCC(=O)N3)cc1 4.38%
Cc1cc(NS(=O)(=O)c2ccc3c(c2)CCC(=O)N3)ccc1Cl 13.3%
Cc1c(Cl)cccc1NS(=O)(=O)c1cc2c(cc1F)NC(=O)CC2 0.535%
N#Cc1ccc(NS(=O)(=O)c2ccc3c(c2)CCC(=O)N3)cc1 3.86%
O=C1c2ccccc2C(=O)N1c1ccccc1O -14.9%
Cc1ccc(NS(=O)(=O)c2cc3c(cc2Cl)NC(=O)C3)cc1C 8.55%
Cc1cc(C)n2c(Nc3ccccc3)c(-c3ccc(C)o3)nc2n1 7%
Cc1ccc(NS(=O)(=O)c2cc3c(cc2-c2ccsc2)NC(=O)CO3)cc1C 13.4%
Cc1ccc(-c2nc3cnccn3c2Nc2ccc(C(C)C)cc2)o1 -0.25%
Cc1ccc(NS(=O)(=O)c2cc3c(cc2F)NC(=O)CC3)cc1C 8.84%
CSc1cc2c(s1)c1cnn(Cc3cccc(O)c3)c(=O)c1n2C 4.55%
O=C1c2ccccc2C(=O)N1c1ccc2ccccc2n1 -10.2%

outcome, inactive:
O=S(=O)(c1ccc2c(c1)OCCO2)N1CCN(S(=O)(=O)c2c(F)cccc2F)CC1

Source: PubChem BioAssay AID2535 (National Center for Advancing Translational Sciences (NCATS), 2010)
